This is a sample that favours compounds with a hit; in the whole collection about 21% have one here.
Pf growth 96h: P. falciparum growth inhibition at 96 hour, primary screen for plastid delayed-death inhibitors; 6.9% of 320,000 active; P. falciparum luciferase reporter growth, 96 h; Potency, µM (doses to about 28.7 µM), for the others: at the highest dose activity change, negative = inhibition, most hits filed as inhibitors; AID 504834; further: potency means the concentration at half of the fitted maximal effect; on the % scale 0 is the no-effect control and ±100 the full control effect
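96 h incubation, 37 C, 5% CO2, of luciferase-reporter P. falciparum-infected RBCs (2% hematocrit, 0.05% parasitemia final) with test compounds; endpoint luminescence.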
SARS PLP yeast: inhibitors of SARS-CoV papain-like protease in yeast; 0.19% of 330,000 active; AID 485353; Potency, µM (highest dose often 32.9 µM), for the others: top-dose activity, positive = growth rescue, most hits filed as activators; S. cerevisiae expressing SARS-CoV PLpro, growth rescue; calls by dose curve; further: potency means the concentration at half of the fitted maximal effect; 0% is about no effect; nearly all actives have a fitted effect of over 55% in size
Pf growth 48h: inhibits P. falciparum growth in the first generation, 48 h. Potency, µM (highest dose often 28.7 µM), for the others: top-dose activity change, negative = inhibition, most hits filed as inhibitors. P. falciparum luciferase growth in erythrocytes, 48 h. 5.9% of 310,000 active; further: potency means the concentration at half of the fitted maximal effect; on the % scale 0 is the no-effect control and ±100 the full control effect
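Read-out is firefly luciferase luminescence from an integrated reporter in P. falciparum, so falling signal marks reduced parasite growth. Infected erythrocytes were at 2% hematocrit and 0.1% parasitemia (final) in Albumax-supplemented RPMI 1640.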
NS1 inh: inhibitors of influenza NS1 protein function | Potency, µM (doses to about 46.1 µM), for the others: at the top dose activity, positive = more growth | 0.4% of 270,000 active; calls by dose curve; further: potency means the concentration at half of the fitted maximal effect; actives are rising curves; nearly all actives have a fitted effect of over 50% in size
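In this qHTS, NS1 from influenza A is expressed in budding yeast, where it slows growth. Cells are switched from glucose to 2% galactose medium (pH 6.0, -URA), treated with compound, and growth recovery is read at OD600.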
Cycloheximide cs: counter-screen for Shiga toxin inhibitors: cycloheximide protein synthesis inhibition. 12% of 300,000 active. max response, %. cell reporter, cycloheximide protein synthesis inhibition counterscreen. AID 2314; in the data active means max response mostly above about 13%, no sharp cut-off; inactive means mostly below about 14%; further: read at 38.3 µM for the half of the compounds with a filed dose; 0% is about no effect
Shiga toxin inh: Shiga toxin inhibition; 9.2% of 290,000 active; Vero cells, Shiga toxin protein synthesis inhibition reporter; inhibition, % at 38.7 µM; in the data active means inhibition mostly above about 28%, no sharp cut-off; inactive means mostly below about 43%; further: 0% is about no effect
An asterisk follows results filed as active; ? = inconclusive; / = not tested or not shown; [ ] = dose if it differs, or a comment. Unless noted, the call rests on the fitted dose curve; in most records, active means well fitted inhibition curve with a large enough effect; inconclusive means small, poorly fitted or top-dose-only effect, or another doubt; inactive means no such curve, though single readings can be large or run the other way.

SMILES | Pf growth 96h | SARS PLP yeast | Pf growth 48h | NS1 inh | Cycloheximide cs | Shiga toxin inh
Cc1cccc(NC(=O)c2nc[nH]c2C(=O)NCC(=O)OC(C)(C)C)c1 | -2% | -1% | 40% | 10% | 6 | -1
O=C(CSc1nc2ccc(NC(=O)c3ccccc3C(=O)O)cc2s1)Nc1ccc(F)c([N+](=O)[O-])c1 | 115% | -3% | 1% | -16% | 25 | 30*
CCC(C)(C)NC(=O)C(c1ccc(C)cc1)N(CCN1CCOCC1)C(=O)CNC(=O)c1cccs1 (configuration not stated) | 141% | 0% | -5% | 1% | 11 | 11
O=[N+]([O-])c1cc(Cl)c(O)c(-[n+]2c(-c3ccccc3)cc(-c3ccccc3)cc2-c2ccccc2)c1 | ? | -4% | ? | 30% | 2 | -2
COc1ccc(C(c2nnnn2C(C)(C)C)N2CCN(c3nc4ccccc4s3)CC2)cc1OC (configuration not stated) | ? | 19% | 5.2µM* | 1% | 15 | 40
Cc1c(C)c2c(OCC(=O)N[C@@H](C)C(=O)O)cc3c(c2oc1=O)CCC(C)(C)O3 | -12% | -2% | -7% | 3% | -6 | -10
N#CC(C#N)=Cc1cc2ccccc2nc1N1CCCCC1 | -10% | -40% | -29% | -21% | 42* | 41*
CCc1ccc(/C=N\NC(=O)c2ccc(Br)o2)s1 | -16% | -61% | -17% | -38% | 90* | 100*
O=C(CCCN1C(=O)C(c2ccccc2)Oc2cccnc21)NCc1ccccc1Cl (configuration not stated) | 9% | 3% | -3% | -6% | 6 | -7
Cc1ccc(-n2ncc3c2CC(C)(C)CC3NC(=O)CCN2CCCO2)cc1 (configuration not stated) | 12% | -3% | ? | -5% | 0 | 10
CCn1c(SCC(O)c2ccccc2)nnc1-c1ccccc1 (configuration not stated) | 20% | 0% | 24% | 5% | 39* | 28*
O=C(Cc1ccc(Br)cc1)Nc1ccc(Cl)cc1 | -80% | -7% | ? | / | 25* | 24
Cc1cc(C)cc(N2C(=O)NC(=O)/C(=C\C=C\c3ccco3)C2=O)c1 | 31% | 2% | 0% | 9% | 13 | 49*
CCc1ccc(C(=O)NNC(=O)c2c(CC)noc2C)cc1 | 5% | ? | -17% | / | / | /
CCNCCC(CCC(C)C)c1ccc2c(c1)OCO2 (configuration not stated) | 2.9µM* | -1% | ? | 0% | -6 | -11
Cc1ccc(NC(=S)NC(=O)/C=C/c2ccco2)c(O)c1 | 45%[1.15 µM] | -2% | 247% | -6% | 60* | 68
CC(CCc1ccccc1)NC(=O)C(=O)NCCc1ccccc1 (configuration not stated) | 58% | 3% | 7% | 2% | 11 | 24
Cc1nnc(SCc2nc3ccccc3s2)n1N | 195% | 1% | 101% | 8% | 44* | 76*
CCC(C)Nc1nc(-c2cccc(OC)c2O)nc2ccccc12 (configuration not stated) | ? | 9% | -15% | 3% | 2 | -4
Cc1cc(C)n(CC(=O)Nc2ccc3c(c2)OCO3)c(=O)c1C#N | -4% | 0% | 17% | / | / | /
O=C(NC1CCCCC1)c1cc(S(=O)(=O)N2CCOCC2)ccc1Cl | 10% | -1% | 9% | 1% | 1 | -7
COc1ccc(CC(=O)NCC(=O)N=Nc2c(O)[nH]c3ccccc23)cc1 | 1% | -6% | 40% | -5% | 10 | -9
CCOc1ccc(CNC2CCCc3ccccc32)cc1 (configuration not stated) | 0% | 0% | -29% | / | 1 | -3
Cc1ccc(-n2ncc3c(=O)n(CC(=O)NC4CCCCC4)cnc32)cc1 | 4.7µM* | 9% | 2% | -2% | 4 | -2
O=C(Cc1ccccc1)NNC(=O)c1cnccn1 | 27% | -27% | 11% | -2% | -2 | -7
SMILES | Pf growth 96h | SARS PLP yeast | Pf growth 48h | NS1 inh | Cycloheximide cs | Shiga toxin inh
CC(C)CCN(C(=O)Nc1ccc(Cl)cc1)C1CCN(C(C)C)CC1 | ? | -1% | 13µM* | / | 18 | -13
O=C(CSc1nnc(-c2ccco2)o1)c1ccccc1Cl | -12% | -2% | 4% | -4% | 17* | 31
CCOP(=S)(OCC)N1CCOCCOCCN(P(=S)(OCC)OCC)CCOCCOCC1 | ? | -1% | 6.6µM* | / | -1 | -17
CCN(C(=O)COC(=O)c1ccc(C)c(S(=O)(=O)N2CCCCC2)c1)C1CCS(=O)(=O)C1 (configuration not stated) | 1% | -2% | ? | / | / | /
O=C(COC(=O)c1cnccn1)c1ccc2c(c1)CCCC2 | -6% | -7% | -3% | -43% | 19 | 12
COCCN(C(=O)Nc1ccccc1OC)c1nc2ccccc2s1 | 15% | 4% | -8% | -37% | 26* | 30*
NC(=O)c1ccc(N=Nc2c(O)c3ccccc3[nH]c2=O)cc1 | 1.5µM* | 22% | 2.6µM* | -3% | 1 | 4
COc1ccc(-c2cn3cc(Cl)ccc3n2)cc1OC | 28% | 3% | 47% | -13% | 21* | 92*
CC(C)c1ccc(NC(=O)[C@@H]2CCC(=O)N2C2OC(=O)c3ccccc32)cc1 (some centres not stated) | 255% | 1% | 88% | 7% | 28* | 38
CSCCC(NS(=O)(=O)c1ccccc1F)C(=O)NC(C)c1ccccc1 (configuration not stated) | -4% | -1% | -6% | / | -2 | -7
CC(C)c1c(C(=O)N/N=C/c2ccc3c(c2)OCO3)nnn1-c1nonc1N | 24% | 0% | 18% | 1% | 8 | -4
CCOc1ccccc1/C=C/c1nc2ccccc2[nH]c1=O | 5% | 7% | 13% | -12% | 13* | 17
CCn1nnnc1SCC(=O)c1ccc2c(c1)OCCO2 | 48% | 3% | 118% | -2% | 52* | 113*
Cc1cc(N)ccc1N1CCCC1 | 0.41µM* | -9% | 0.47µM* | 6% | -1 | 8
CC(=O)Nc1ccccc1-c1nc2ccccc2nc1OCC(=O)c1ccc(Cl)cc1 | ? | 2% | -7% | -1% | -6 | -12
C#CCOCCOCCOCCNc1nc(N2CCN(C(=O)[C@H]([C@@H](C)CC)n3cc(CCCCN)nn3)CC2)nc(N2CCN(C(=O)[C@H](CCCCN)n3cc(CCCC)nn3)CC2)n1 | -27% | 4% | ? | / | / | /
CCOc1ccc(S(=O)(=O)Nc2nc3ccccc3nc2N2CCN(C)CC2)cc1 | 3.7µM* | 8% | 7% | -62% | 7 | -5
CC1Cc2ccccc2N1CC(=O)Nc1ccc(Cl)c(S(=O)(=O)N(C)C)c1 (configuration not stated) | -54% | -2% | 9.3µM* | / | -3 | -1
COc1ccccc1OCc1cc(C(=O)NCc2ccc(N3CCCC3=O)cc2)no1 | -11% | 0% | ? | -3% | 42* | 18
Cc1nnc(SCc2nc3ccccc3s2)n1-c1ccccc1 | ? | 11% | 50% | 9% | 30* | 87*
CCCOC(=O)Nc1c(C)cccc1C(C)C | -45% | 1% | 38% | 2% | 6 | 8
CC(=O)Nc1ccc(S(=O)(=O)N(C)CC(=O)OCC(=O)Nc2ccc3c(c2)OCO3)cc1 | 21% | 24% | 2% | 11% | 1 | 23
O=C1Nc2ccccc2/C1=C\c1cccn1-c1ccc(OC(F)(F)F)cc1 | -17% | -21% | ? | 18% | 7 | -4
